An excerpt weighted towards active compounds, which were near 2.1% of everything screened.
Sa ugtP lethal – growth inhibition of ugtP-null S. aureus, primary screen, RN4220 ugtP deletion, OD600. AID 1259309, 2017. 16 h. 0.54% of 330,000 active. growth inhibition, % (no concentration beside the values); in the data active means growth inhibition above about 68%
Sa RN4220 lethal – growth inhibition of S. aureus RN4220, primary screen, OD600 | 16 h | inhibition, % (no concentration beside the values) | 0.33% of 330,000 active | AID 1259311, 2017; in the data active means inhibition above about 85%
PrP 5UTR inh – inhibition of PrP 5' UTR reporter expression; inhibition, % (test concentration not listed); cell-based PrP 5' UTR mRNA reporter, plate reader; 0.35% of 340,000 active; AID 488862, 2010; in the data active means inhibition above about 52%
CCHF vOTU inh – CCHFV vOTU protease inhibitors, primary screen, biochemical, Pep-AMC substrate, fluorescence | Crimean-Congo hemorrhagic fever virus L polyprotein viral ovarian tumor (vOTU) protease … | 0.55% of 370,000 active | inhibition, % at 11.5 µM; in the data active means inhibition above about 30%
PrPC TRFRET – inhibitors of human cell surface prion protein PrPC, primary screen, cell-based, TR-FRET; TR-FRET read-out; 0.43% of 370,000 active; inhibition, % at 13.8 µM; in the data active means inhibition above about 24%
PfHsp40 yeast – rescue of yeast from PfHsp40 toxicity, primary screen, S. cerevisiae, ATP luminescence. S. cerevisiae expressing PfHsp40, growth rescue. 0.68% of 340,000 active. AID 504582, 2011. growth rescue, % at 12.5 µM; in the data active means growth rescue above about 28%, passing the limit was not always enough; inconclusive means no clear call, values can overlap the other calls;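 further: yeast W303a lacking pdr1 and pdr3 grown in galactose medium; growth measured after three days at 30 °C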
Numbers stand for hits; 0 = inactive; ? = inconclusive; - = no result given.

SMILES	Sa ugtP lethal	Sa RN4220 lethal	PrP 5UTR inh	CCHF vOTU inh	PrPC TRFRET	PfHsp40 yeast
COc1cccc(C=NNC(=O)CCn2cnc3ccccc32)c1	0	0	-	-	-	-
CC1=C(C(=O)OC2CCCC2)C(c2coc3ccccc3c2=O)C2=C(CC(C)(C)CC2=O)N1 (stereo unspecified)	0	0	-	0	0	93
CCCc1nnc(NC(=O)c2c(O)c3cccc4c3n(c2=O)CCC4)s1	95.7	88.4	-	-	-	-
CC1CN(C(C)CO)C(=O)c2cc(NS(=O)(=O)c3cccs3)ccc2OC1CN(C)Cc1ccc(C(F)(F)F)cc1 (stereo unspecified)	0	0	-	-	-	-
O=C1C2C(C(=O)N1N=Cc1cc(Br)cc([N+](=O)[O-])c1O)C1C=CC2C12CC2 (stereo unspecified)	0	0	-	-	-	-
FC(F)(F)c1ccc(Cl)c(NC(=S)NN=Cc2ccccc2Cl)c1	0	0	-	-	-	-
N/C(Cc1ccc(Cl)cc1Cl)=N\OC(=O)c1ccccc1F	0	0	0	0	0	155.8
NC(=O)Nc1ccc(Oc2ncc(C(F)(F)F)cc2Cl)cc1	0	0	0	0	0	0
Cc1csc(NC(=O)C(C)Oc2ccc(Cl)cc2C)n1 (stereo unspecified)	0	0	0	0	0	60.4
O=c1[nH]c(-c2ccccn2)nc2sc(-c3ccccc3)cc12	100	100	0	0	0	177
COc1ccc(Oc2c(OC)cc([N+](=O)[O-])c3ncccc23)cc1	0	0	0	0	0	0
CC(=NNC(=O)C1CC1)c1ccccc1Br	0	0	-	-	-	-
CN(C)CCCN(C(=O)c1ccc([N+](=O)[O-])o1)c1nc2cc3c(cc2s1)OCO3	0	0	0	51	0	0
O=C(/C=C/c1ccccc1)NC(NC(=S)Nc1cccc(Cl)c1)C(Cl)(Cl)Cl (stereo unspecified)	0	0	79	0	0	0
CSc1cccc(NC(=O)/C=C/c2cccc(Cl)c2)c1	0	0	0	0	0	245
COC(=O)C1=C(c2ccc(Cl)c(C(F)(F)F)c2)CC2CCC1N2C(=O)NCCOc1ccc(OC)cc1 (stereo unspecified)	0	0	-	-	-	-
Cc1ccc(-c2cc(C(F)F)nc(N3CCC(C)CC3)n2)cc1	91	0	0	0	0	0
COc1ccc(C=NNc2nc(-c3cccc(S(=O)(=O)N4CCCC4)c3)cs2)cc1OC	0	0	-	-	-	-
CCCCC#Cc1ccccc1COC[B-](F)(F)F	-	-	-	0	29	-
Cc1ccc(/C=C2\SC(N3CCCC3)=NC2=O)cc1	0	0	-	0	0	-
CCC1CCCCN1S(=O)(=O)c1ccc(C(=O)Nc2nnc(-c3cccs3)o2)cc1 (stereo unspecified)	99.2	94.5	0	-	-	59.6
CCOc1cc(CNc2ccc3cn[nH]c3c2)ccc1OC	0	0	0	59	0	0
CC(=NNC(=S)N1CCCC1)c1ccccn1	-	-	-	0	0	-
Cc1cc(C(=O)N/N=C/c2cccc([N+](=O)[O-])c2)c2ccccc2n1	-	-	0	0	0	34
CC(C)(C)OC(=O)NCCCCCNC(=O)c1[nH]cnc1C(=O)NC(Cc1ccccc1)C(=O)OCc1ccccc1 (stereo unspecified)	0	0	-	-	-	-
SMILES	Sa ugtP lethal	Sa RN4220 lethal	PrP 5UTR inh	CCHF vOTU inh	PrPC TRFRET	PfHsp40 yeast
Cc1ccc(C2=CC(=O)CC(c3ccc4c(c3)OCO4)C2)cc1 (stereo unspecified)	0	0	-	-	-	-
Cc1ccccc1NC(=S)NCc1ccc2c(c1)cc(C)n2C	0	0	0	0	0	0
CC(C)Cc1nc(SCc2cccnc2)c2c(=O)n(C)c(=O)n(C)c2n1	0	0	0	0	0	32.9
O=C(CNC(=O)c1ccco1)Nc1ccc(N2CCCCCC2)cc1	0	0	0	0	0	0
O=C1CSC(=NN=Cc2ccccc2Cl)N1CC1CC1	0	0	-	-	-	-
COc1ccc(-c2c([C@H]3[C@@H]4C=CCC[C@@]4(C)C(=O)N3Cc3ccccc3)ccc3ccccc23)cc1OC	-	-	0	0	0	44
Cc1ccc(CNC(=O)COC(=O)c2ccc(Cl)c(N)c2)cc1	0	0	0	0	0	0
O=[N+]([O-])c1cccc(-c2cc(-c3cc(Br)ccc3O)[nH]n2)c1	0	0	0	0	0	285.3
COC(=O)[C@]1(C)NC(c2ccc(-c3ccccc3)cc2)C2C(=O)N(C)C(=O)C21 (stereo partly specified)	0	0	-	-	-	-
CNc1nc(SCc2ccc(C)cc2)nc2c1CCCC2	0	0	0	0	0	198.9
O=C(c1ccc(C(F)(F)F)cc1)C1CCCN(C(=O)CCc2ccncc2)C1 (stereo unspecified)	0	0	0	0	0	0
COc1cccc(C2NC(=S)NC3=C2CCc2ccccc23)c1 (stereo unspecified)	0	0	0	0	0	173
O=c1c2cc(F)ccc2sn1-c1ccc(F)cc1	-	-	0	-	-	76
O=C(NNC(=O)c1ccc([N+](=O)[O-])o1)c1ccccc1	99	0	0	0	0	0
O=c1oc2c(O)c(O)cc3c(=O)oc4c(O)c(O)cc1c4c23	-	-	0	-	-	151.6
O=C(O)c1cccc(Cn2c(Cl)c(C=NNc3ccccc3)sc2=O)c1	96.6	94.4	-	-	-	-
COC(=O)C1=C(c2c(C)noc2C)CC2CCC1N2C(=O)N1CCOCC1 (stereo unspecified)	0	0	-	-	-	-
CCCOc1ccc(C(=O)NNC(=S)NC(C)=O)cc1	0	0	0	0	0	52
COc1ccc(OC)c(CNc2ccc(F)c(Cl)c2)c1	0	0	0	0	0	38
N#CCC(=O)NN=Cc1ccc(SCC(=O)Nc2ccccc2)o1	0	0	-	-	-	-
Cc1ccccc1SCC(=O)NNC(=O)c1ccncc1	0	0	0	0	0	0
O=C(CN1C(=O)SC(=Cc2ccc(N3CCOCC3)cc2)C1=O)N1CCOCC1	0	0	-	-	-	-
CCCCNC(=O)c1nc(C2CCN(S(=O)(=O)c3ccc(Cl)cc3)CC2)oc1-c1ccccc1	-	-	-	0	0	-
Cc1ccc2c(c1N)C(=O)c1ccccc1C2=O	-	-	0	0	0	0
Cc1c(C(=O)Oc2cccc3ccccc23)cnn1-c1ccccc1	0	0	0	0	0	34
SMILES	Sa ugtP lethal	Sa RN4220 lethal	PrP 5UTR inh	CCHF vOTU inh	PrPC TRFRET	PfHsp40 yeast
OC[C@@H]1CN(Cc2ccc(-c3ccccc3)cc2)C[C@H](n2cnc3c(NC4CC4)ncnc32)O1	-	-	-	0	0	-
CC(=O)Nc1ccc(C(=O)Nc2ccc(S(=O)(=O)N3CCCCC3)cc2)cc1	0	0	0	0	0	0
COC(=O)C1=C(c2ccccc2OCc2ccccc2)CC2CCC1N2C(=O)NCc1cccc(C(F)(F)F)c1 (stereo unspecified)	0	0	-	-	-	-
COC(=O)c1ccccc1NC(=O)CSc1nnc(-c2ccc(C)cc2)o1	0	0	-	-	-	-
COc1cccc(C=NNC(=O)c2cnn(-c3ccccc3)c2N)c1	0	0	-	-	-	-
O=C(CCCNC(=O)c1ccc(Cl)cc1)OCc1cccc(Br)c1	0	0	0	0	0	277.2
CCC(C)(C)c1ccc(OCCCC[n+]2ccc(C)cc2)c(C(C)(C)CC)c1	100	100	-	0	0	-
c1ccc(CSc2ccc(-c3ccccn3)nn2)nc1	0	0	0	0	0	415.8
Cc1cc(C2C(=O)C(C(=O)c3ccc(Cl)cc3)C(=O)CC2(C)C)on1 (stereo unspecified)	0	0	0	0	0	0
CC(=O)Nc1ccc(NC(=O)c2nc(S(=O)(=O)Cc3cccc(C)c3)ncc2Cl)cc1	-	-	0	0	71	0

Assay outcomes from PubChem.
